# Measured values taken from PubChem BioAssay (Tox21).
# “And” between values parts separate entries of the source, which are not always exact repeats. Identical values can stand only once. Inconclusive results are not listed. Entries that show only a call come without a potency. Some compounds were tested as several samples or in several runs, with calls that do not always agree. The source made the active and inactive calls. Calls follow the shape of the dose curve; as a rule, active = well fitted curve in the direction sought with a large enough effect in the repeat runs; inconclusive = weak or mixed curves; inactive = no such curve, though single readings can be large; an effect the other way counts as inactive or inconclusive.
# Experiments:
# [1] = A CellTox Green Cytotoxicity Assay to monitor cytotoxicity in HEK293 cells - 40 hour (AID 1224871); also: nearly all actives have a fitted effect of over 45% in size; also: potency is read from the fitted curve at half-maximal effect
# In short: (§1)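 Seeding of HEK293 cells together with cytotoxicity dye preceded a 5 h incubation at 37 C/5% CO2. Test compounds in DMSO were then added and fluorescence monitored across 40 h.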
# [2] = qHTS RealTime-Glo MT Cell Viability Assay in HEK293 cells - 16 hour (AID 1224872); also: nearly all actives have a fitted effect of over 50% in size; also: potency is read from the fitted curve at half-maximal effect
# In short: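 Reads taken at 0, 8, 16, 24, 32 and 40 h from the same wells. HEK293 cells (600/well) carried RealTime-Glo reagents from seeding, with compound added after a 5 h settle at 37 C.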
# [3] = qHTS RealTime-Glo MT Cell Viability Assay in HepG2 cells - 8 hour (AID 1224873); also: nearly all actives have a fitted effect of over 55% in size; also: potency is read from the fitted curve at half-maximal effect
# In short: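 HepG2 cells (600/well) mixed with RealTime-Glo MT reagent, settled 5 h at 37 C/5% CO2 before compound addition. Nonlytic NanoLuc luminescence from viable-cell prosubstrate reduction read repeatedly during 40 h treatment at 37 C.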
# [4] = qHTS RealTime-Glo MT Cell Viability Assay in HEK293 cells - 40 hour (AID 1224874); settings: RealTime-Glo luminescence; max response: stronger effect = lower value; also: nearly all actives have a fitted effect of over 50% in size; also: potency is read from the fitted curve at half-maximal effect
# In short: (§2)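 Tox21 screen in HEK293 using RealTime-Glo MT chemistry, with cells and reagent co-dispensed. Luminescence proportional to viable cell number was captured at intervals during 40 h compound exposure at 37 C.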
# [5] = A CellTox Green Cytotoxicity Assay to monitor cytotoxicity in HEK293 cells - 24 hour (AID 1224875); also: nearly all actives have a fitted effect of over 45% in size; also: potency is read from the fitted curve at half-maximal effect
# In short: as §1
# [6] = A CellTox Green Cytotoxicity Assay to monitor cytotoxicity in HepG2 cells - 16 hour (AID 1224876); also: nearly all actives have a fitted effect of over 45% in size; also: potency is read from the fitted curve at half-maximal effect
# In short: (§3)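 Nonlytic assay: viable cells exclude the dye, so fluorescence scales with cell death. HepG2 at 600 cells/well, compounds added after 5 h, signal read across 40 h.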
# [7] = qHTS RealTime-Glo MT Cell Viability Assay in HepG2 cells - 32 hour (AID 1224877); also: nearly all actives have a fitted effect of over 55% in size; also: potency is read from the fitted curve at half-maximal effect
# In short: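 HepG2 suspension premixed with RealTime-Glo reagents is plated at 600 cells per well and left 5 h at 37 C/5% CO2. Compounds in DMSO then go in, and bioluminescence reflecting viable cell number is recorded over 40 h.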
# [8] = A CellTox Green Cytotoxicity Assay to monitor cytotoxicity in HepG2 cells - 24 hour (AID 1224878); also: nearly all actives have a fitted effect of over 45% in size; also: potency is read from the fitted curve at half-maximal effect
# In short: as §3
# [9] = A CellTox Green Cytotoxicity Assay to monitor cytotoxicity in HepG2 cells - 40 hour (AID 1224879); also: nearly all actives have a fitted effect of over 40% in size; also: potency is read from the fitted curve at half-maximal effect
# In short: as §3
# [10] = qHTS RealTime-Glo MT Cell Viability Assay in HEK293 cells - 0 hour (AID 1224880)
# In short: as §2
SMILES,Potency [1],Potency [2],Potency [3],max response [4],Potency [5],Potency [6],Potency [7],Potency [8],Potency [9],Potency [10],Potency [4]
C[C@]12CC[C@H]3[C@@H](CCC4=CC(=O)CC[C@@H]43)[C@@H]1CC[C@@H]2O,inactive,inactive,inactive,-22.5% (inactive),inactive,inactive,inactive,inactive,inactive,inactive,
Clc1ccc(C(Cl)(Cl)Cl)cc1,inactive,inactive,inactive,-12.2% (inactive) and -12.9% (inactive),inactive,inactive,inactive,inactive,inactive,inactive,
CCOP(=S)(OCC)SCn1c(=O)oc2cc(Cl)ccc21,inactive,26.3 µM (active) and 19.5 µM (active),inactive,,inactive,inactive,,inactive,inactive,inactive,29.5 µM (active)
N#CC(c1ccccc1)c1ccccc1,inactive,inactive,inactive,-11% (inactive),inactive,inactive,,inactive,inactive,inactive,
CNC(=O)Oc1cccc2c1OC(C)(C)C2,inactive,inactive,inactive,-0.656% (inactive) and 0.539% (inactive),inactive,inactive,inactive,inactive,inactive,inactive,
CNC(=S)S,inactive,inactive,inactive,24.9% (inactive) and 0.0192% (inactive),inactive,inactive,inactive,inactive,inactive,inactive,
CN(C)P(=O)(N(C)C)N(C)C,inactive,inactive,inactive,3.42% (inactive) and 6.93% (inactive),inactive,inactive,,inactive,inactive,inactive,
C[N+](C)(C)C,inactive,inactive,inactive,4.13% (inactive) and -0.266% (inactive),inactive,inactive,inactive,inactive,inactive,inactive,
C=CC(Cl)CCl (centres undefined),inactive,inactive,inactive,19.1% (inactive) and 0.374% (inactive),inactive,inactive,,inactive,inactive,inactive,
O=C1Nc2ccc(Cl)cc2C(c2ccccc2)=NC1O (centres undefined),inactive,,inactive,-19.7% (inactive),inactive,inactive,inactive,inactive,inactive,inactive,
N#CCCCCC#N,inactive,inactive,inactive,1.71% (inactive) and 10.7% (inactive),inactive,inactive,,inactive,inactive,inactive,
CCC[CH2][Sn]([Cl])([Cl])[CH2]CCC,351 nM (active) and 490 nM (active),198 nM (active) and 174 nM (active),7.86 µM (active) and 8.71 µM (active),,556 nM (active) and 2.19 µM (active),2.22 µM (active) and 1.74 µM (active),,442 nM (active) and 436 nM (active),313 nM (active) and 309 nM (active),inactive,88.2 nM (active) and 110 nM (active)
C[C@]12CCC(=O)C=C1CC[C@@H]1[C@@H]2CC[C@@]2(C)[C@H]1CC[C@]2(C)O,49.4 µM (active) and inactive,19.7 µM (active),inactive,,,22.1 µM (active) and inactive,inactive,35 µM (active),19.7 µM (active) and 23.9 µM (active),inactive,19.7 µM (active)
CCOC(=O)c1ccccc1N,inactive,inactive,inactive,-0.283% (inactive) and 0.344% (inactive),inactive,inactive and 49 µM (active),,inactive and 49 µM (active),inactive and 54.9 µM (active),inactive,
O=S(=O)(O)C(F)(F)C(F)(F)C(F)(F)C(F)(F)C(F)(F)C(F)(F)C(F)(F)C(F)(F)F,33 µM (active) and inactive and 21.9 µM (active),inactive,inactive,-24.5% (inactive) and 0.151% (inactive),,18.6 µM (active) and inactive,inactive,18.6 µM (active) and inactive,16.5 µM (active) and inactive,inactive,
Cl,inactive,inactive,inactive,0.872% (inactive) and 8.14% (inactive),inactive,inactive,,inactive,inactive,inactive,
CC(C)(c1ccc(OCC2CO2)cc1)c1ccc(OCC2CO2)cc1 (centres undefined),inactive,inactive,inactive,-0.153% (inactive),inactive,inactive,,inactive,inactive,inactive,
CCCCOCCOC(C)=O,inactive,inactive,inactive,4.03% (inactive) and 1.95% (inactive),inactive,inactive,,inactive,inactive,inactive,
Cn1c(-c2ccccc2)cc(-c2ccccc2)[n+]1C,inactive,,inactive,,inactive,inactive,inactive,inactive,inactive,inactive,9.75 µM (active) and 21.9 µM (active)
CC(C)(C#N)N=NC(C)(C)C#N,inactive,inactive,inactive,5.82% (inactive) and -2% (inactive),inactive,inactive,,inactive,inactive,inactive,
CC(C)CON=O,inactive,inactive,inactive,8.89% (inactive) and 0.247% (inactive),inactive,inactive,,inactive,inactive,inactive,
Cc1cccc(N=Nc2ccc(N(C)C)cc2)c1,inactive,,,,inactive,inactive,,inactive,inactive,inactive,
COP(=S)(OC)SCn1nnc2ccccc2c1=O,inactive,,inactive,,inactive,inactive,inactive,inactive,inactive,inactive,48 µM (active)

SMILES,Potency [1],Potency [2],Potency [3],max response [4],Potency [5],Potency [6],Potency [7],Potency [8],Potency [9],Potency [10],Potency [4]
COC(=O)Nc1nc2ccccc2[nH]1,inactive,inactive,inactive,,inactive,inactive,inactive,inactive,5.49 µM (active) and 11 µM (active),inactive,
CCCCCCCCCC(CC)c1ccc(S(=O)(=O)O)cc1 (centres undefined),,inactive,inactive,-25.5% (inactive) and -23.7% (inactive) and -24.7% (inactive),,49 µM (active) and 16.9 µM (active) and 42 µM (active),,54.9 µM (active) and 21.3 µM (active) and 38.9 µM (active),21.3 µM (active) and 38.9 µM (active),inactive,44.1 µM (active)
CCCCCCCCCCCCCl,inactive and 17.4 µM (active),inactive,inactive,0% (inactive) and 16.5% (inactive),,inactive and 13.8 µM (active),inactive,inactive and 12.3 µM (active),inactive and 12.3 µM (active),inactive,
CCCCC(C#N)(Cn1cncn1)c1ccc(Cl)cc1 (centres undefined),inactive,inactive,inactive,,inactive,inactive,,inactive,,inactive,
CCCCCCCCCc1ccc(O)cc1,44.1 µM (active) and inactive,6.99 µM (active) and 4.36 µM (active),inactive,,,39.3 µM (active),inactive,44.1 µM (active) and 38.9 µM (active),24.8 µM (active),inactive,11.1 µM (active) and 6.92 µM (active)
OC(c1ccc(Cl)cc1)(c1cncnc1)c1ccccc1Cl (centres undefined),19.8 µM (active) and inactive,11.2 µM (active),,,,49.8 µM (active) and inactive,17.7 µM (active) and inactive,25 µM (active) and inactive,17.7 µM (active) and inactive,inactive,5.59 µM (active) and 27.5 µM (active)
Nc1ccc([N+](=O)[O-])cc1N,inactive,inactive,inactive,0.0622% (inactive) and -18.5% (inactive),inactive,inactive,,inactive,inactive,inactive,
ClCC(Cl)CCl,inactive,inactive,inactive,3.83% (inactive) and -1.84% (inactive),inactive,inactive,,inactive,inactive,inactive,
[CH3][Sn]([Cl])([Cl])[Cl],inactive,inactive,inactive,17% (inactive) and 3.42% (inactive),inactive,inactive,,inactive,inactive,inactive,
Nc1ncn[nH]1,inactive,inactive,inactive,-0.91% (inactive) and 1.15% (inactive),inactive,inactive,,inactive,inactive,inactive,
[Cl-].[Cl-].[Cl-].[Fe+3],inactive,inactive,inactive,0.374% (inactive),inactive,inactive,,inactive,inactive,inactive,
N#Cc1nn(-c2c(Cl)cc(C(F)(F)F)cc2Cl)c(N)c1S(=O)C(F)(F)F (centres undefined),inactive,22 µM (active) and 21.3 µM (active),inactive,,inactive,inactive,,inactive,inactive,inactive,24.7 µM (active)
COP(=S)(OC)Oc1ccc(Sc2ccc(OP(=S)(OC)OC)cc2)cc1,inactive,inactive,inactive,5.12% (inactive),inactive,inactive,,inactive,inactive,inactive,
CC(C)(O)C(=O)Nc1ccc([N+](=O)[O-])c(C(F)(F)F)c1,inactive,25.1 µM (active) and 25.3 µM (active),inactive,,inactive,inactive,,inactive,inactive,inactive,22.3 µM (active) and 17.9 µM (active)
CCNCC,inactive,inactive,inactive,-0.119% (inactive) and -1.58% (inactive),inactive,inactive,,inactive,inactive,inactive,
CCC[CH2][Sn]([Cl])([CH2]CCC)[CH2]CCC,491 nM (active) and 549 nM (active),390 nM (active) and 692 nM (active),3.47 µM (active) and 1.38 µM (active),,979 nM (active) and 2.45 µM (active),1.74 µM (active) and 1.23 µM (active),,1.38 µM (active) and 2.19 µM (active),1.38 µM (active) and 692 nM (active),inactive,310 nM (active) and 436 nM (active)
CC[n+]1c(-c2ccccc2)c2cc(N)ccc2c2ccc(N)cc21,inactive,17.3 µM (active) and 23.9 µM (active),inactive,,inactive,inactive,,inactive,inactive,inactive,3.45 µM (active) and 2.13 µM (active)
COP(=S)(OC)Oc1ccc(S(=O)(=O)N(C)C)cc1,inactive,inactive,inactive,-18.5% (inactive) and -16.7% (inactive),inactive,inactive,,inactive,inactive,inactive,
CCCCOCC1CO1 (centres undefined),inactive and 19.5 µM (active),inactive,inactive,4.37% (inactive) and 7.91% (inactive),,inactive and 43.6 µM (active),inactive,inactive and 38.9 µM (active),inactive and 43.6 µM (active),inactive,
O=[N+]([O-])c1ccc(Cl)c([N+](=O)[O-])c1,14 µM (active) and 19.5 µM (active),11.1 µM (active) and 12.3 µM (active),24.9 µM (active) and 15.5 µM (active),,39.5 µM (active),39.5 µM (active) and 54.9 µM (active),,35.2 µM (active) and 49 µM (active),39.5 µM (active) and 24.5 µM (active),inactive,9.92 µM (active) and 12.3 µM (active)
COP(=O)(NC(C)=O)SC (centres undefined),inactive,inactive,inactive,1.36% (inactive) and 10.1% (inactive),inactive,inactive,,inactive,inactive,inactive,
Clc1cccc(C(Cl)(Cl)Cl)n1,,inactive,inactive,2.13% (inactive) and -1.58% (inactive),inactive,,inactive,,,inactive,
O=C(O)CF,inactive,inactive,inactive,2.85% (inactive) and 14% (inactive),inactive,inactive,,inactive and 19.5 µM (active),inactive and 19.5 µM (active),inactive,
